# Measured values: PubChem BioAssay (NCI)
# Compounds without any hit were thinned out: in the full panel of roughly 83,000, 20% have a hit.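 Testing used 96-well plates and a 48-hour single-concentration exposure. Example: -40 means 40% of the starting cells died.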 The source made the active and inactive calls.
# Test system: MOLT-4 leukemia
# Assay: NCI-60 one-dose screen, 48 h (100 = growth as untreated, 0 = no growth, -100 = all killed)
# Conditions: 10 µM unless noted
# Method: Growth inhibition of the MOLT-4 human tumor cell line is measured as a screen for anti-cancer activity. Cells are grown in 96 well plates and exposed to the test compound for 48 hours. Compounds are tested at a single concentration, which is 10^-5 M for most compounds. The reported endpoint is percent growth (GI% or GIPRCNT), where numbers from 0 - 100% represent growth inhibition, and numbers from -100% - 0 represent cell death. For example, a value of 40 represents 60% growth inhibition. A value of 0 means no net growth occurred over the course of the experiment. A value of -40 indicates 40% of cells at the beginning of the experiment died by the end of the experiment. A value of -100 means all cells are dead at the end of the experiment.
# NCI-60 Human Tumor Cell Lines Screen was performed using the standard one-dose NCI protocol, which is described in more detail at https://dtp.cancer.gov/discovery_development/nci-60/default.htm.
# Compounds with GIPRCNT values below 10 were considered active. Activity score was based on GIPRCNT using the following formula: […]
# Score is 0 for GIPRCNT values of 100 or above, 50 for GIPRCNT values of 0, and 100 for GIPRCNT values of -100.
row,SMILES,growth
1,N#C/C(=C\c1ccc(-c2ccc(Cl)c(Cl)c2)o1)C(=O)Nc1ncc(Cc2ccc(Cl)cc2)s1,58.6% (inactive)
2,COc1cccc2c1C=CC1(O2)Oc2cccc(OC)c2C=C1C (stereo not given),11.7% (inactive)
3,O=C(CSc1nc2ccccc2c(=O)n1-c1ccccc1)N/N=C/c1ccc(Oc2ccc(Cl)cc2)cc1,58.7% (inactive)
4,C#Cc1nc(C(=O)NCCCCCCC(=O)NO)cs1,-26.1% (active)
5,Cc1cc2nc3c4cc(C#N)ccc4n(CCN(C)C)c3nc2cc1C,3.23% (active)
6,CCN(CC)c1ccc(/C=N/NC(=O)c2ccc(NS(C)(=O)=O)cc2)c(O)c1,9.84% (active)
7,Cc1ccc(S(=O)(=O)NCCCNc2nccc(-c3[nH]c(-c4ccccc4)nc3-c3ccc(F)c(O)c3)n2)cc1,39.2% (inactive)
8,COc1ccc(C(=O)c2c(N)c(C#N)cn2-c2ccc(Cl)cc2Cl)cc1,90.7% (inactive)
9,O=C(Nc1ccc(Cl)c(C(F)(F)F)c1)Nc1ccc2c(ccn2C(=O)c2cccc(F)c2)c1,10.9% (inactive)
10,CN1CCN(Cc2ccc(NC(=O)c3cncc(C#Cc4cnc5ccc(N)nn45)c3)cc2C(F)(F)F)CC1,7.21% (active)
11,Cc1ccccc1NC(=O)Nc1nc2ccc([N+](=O)[O-])cc2s1,12.5% (inactive)
12,CC1=C(C)C(=O)C(Nc2cccc(C)c2)=C(Br)C1=O,-29.9% (active)
13,C#Cc1cc(OC)c(C(=O)Nc2ccc(F)cc2C(=O)Nc2cccc(S(=O)(=O)C(F)(F)F)c2)cn1,-32.9% (active)
14,O=C(COc1ccc(/C=C2\C(=O)Nc3ccc(Cl)cc32)cc1)Nc1ccc(Cl)cc1,55.5% (inactive)
15,CCCc1cc2cc(-n3nc(CC)c4c3CC(C)(C)CC4=O)cc(NC3CCC(O)CC3)c2c(=O)[nH]1 (stereo not given),15.3% (inactive)
16,CCCCSC1=C(Cl)CN(c2ccccc2)C1=O,105% (inactive)
17,Brc1cccc(-c2cc(-c3ccc4c(c3)OC=CO4)[nH]n2)c1,29.2% (inactive)
18,Cc1ccc(C)c(NC2=C(Cl)C(=O)c3nc(C)ccc3C2=O)c1,-11% (active)
19,Cn1c(SCC(=O)c2ccco2)nc2ccccc2c1=O,96% (inactive)
20,CCN(CC)c1ccc(/C=N/NC(=O)c2ccc(NS(C)(=O)=O)cc2)cc1,14.4% (inactive)

row,SMILES,growth
1,COc1ccc(/C=N/N=C(/c2ccccc2)c2ccc3nc(-c4ccc(Cl)cc4)[nH]c3c2)cc1,53.2% (inactive)
2,COc1ccc(/C(=N\N=C(N)N)c2ccc(Cl)cc2)cc1OC,52.5% (inactive)
3,Nc1nc(=O)n([C@H]2C[C@H](O)[C@@H](CO)O2)cc1C=O,92% (inactive)
4,CNC(=O)c1cc(-c2ccc(NC(=S)Nc3cccc(C(F)(F)F)c3)cc2)nc2cccnc12,117% (inactive)
5,CC1(C)CC[C@]23CC[C@]4(C)[C@H](CC[C@@H]5[C@@]6(C)CC[C@H](N)C(C)(C)[C@@H]6CC[C@]54C)[C@H]2[C@H]1OC3,-13.3% (active)
6,COc1ccc2c(c1)c(-c1nnc(N)nc1-c1c[nH]c3ccc(F)cc13)cn2C,26.2% (inactive)
7,Fc1cccc(Cl)c1/C=N/Nc1nc(N/N=C/c2c(F)cccc2Cl)nc(N2CCCCC2)n1,13.7% (inactive)
8,Clc1ccc2[nH]cc(-c3nn4cc(-c5ccncc5)nc4s3)c2c1,81.8% (inactive)
9,O=C1Nc2ccc(F)cc2/C1=C\C(=O)c1ccc(NS(=O)(=O)c2ccccc2)cc1,40.7% (inactive)
10,NCCNC(=O)c1cccc(COc2ccccc2NC(=O)c2cc(Cl)c(Cl)[nH]2)c1,89.5% (inactive)
11,Cc1[nH]c(C(=O)Nc2ccc(C(N)=O)cc2N2CCOC(C)C2)c(Cl)c1Cl (stereo not given),96.4% (inactive)
12,CNC(=O)Nc1ccc(Nc2cc(-c3ccc(-n4cccn4)cc3)[nH]n2)c(C)c1,91.1% (inactive)
13,O=C1/C(=C/c2cc(F)cc(F)c2)Cc2cc3c(cc21)OCO3,43.3% (inactive)
14,CCOP(=O)(OCC)OC[C@]12CC[C@@H](C)[C@H](C)C1C1=CC[C@@H]3[C@@]4(C)CCCNC(C)(C)[C@@H]4CC[C@@]3(C)[C@]1(C)CC2 (stereo not given in full),-69.1% (active)
15,NS(=O)(=O)c1cccc(Nc2nc(SCC(=O)c3ccc(Cl)cc3)nc3c2CCC3)c1,105% (inactive)
16,Cc1ccc(OCc2occc2C(=O)N2CCOCC2)cc1,109% (inactive)
17,Cn1cc(-c2nn3cc(-c4ccncc4)nc3s2)c2cc(F)ccc21,37.3% (inactive)
18,CCc1cc2c(cc1Cl)nc1c(=O)[nH]c(=O)nc-1n2CCOCC(C)C,64.1% (inactive)
19,Cc1ccccc1Nc1nc(SC(C)C)nc(-c2ccccc2)c1C#N,90.2% (inactive)
20,CN(C)S(=O)(=O)c1ccc(-c2nc(C(Cl)Cl)nc3cc(-c4ccc(F)cc4)nn23)cc1,3.19% (active)
